The supplement of paper PMC3545927
This is one part of the list. No count for the full screen is at hand.

Biological target: furin, P09958
Experiment: furin cleavage Z-score vs untreated control; higher = more cleavage, active = 3.5 or more, inactive = 1 or less, 8 variable residues between constant flanks
Procedure, shortened: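 Purified furin cleaved 8-mer peptides that were fused to a cDNA oligonucleotide and held on magnetic beads by their N-terminus. Each 0.01 ml reaction used a 1:10 enzyme:substrate ratio in 50 mM HEPES pH 7.5 with CaCl2 and NaCl and ran 7.5, 15 or 30 min. Released DNA was adapter-tagged by PCR and sequenced, and read counts gave abundance. The cleavage Z-score came from log counts against furin-free reactions, lowess-adjusted and scaled by median absolute deviation.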

Chain of furin, P09958 (P09958 whole entry): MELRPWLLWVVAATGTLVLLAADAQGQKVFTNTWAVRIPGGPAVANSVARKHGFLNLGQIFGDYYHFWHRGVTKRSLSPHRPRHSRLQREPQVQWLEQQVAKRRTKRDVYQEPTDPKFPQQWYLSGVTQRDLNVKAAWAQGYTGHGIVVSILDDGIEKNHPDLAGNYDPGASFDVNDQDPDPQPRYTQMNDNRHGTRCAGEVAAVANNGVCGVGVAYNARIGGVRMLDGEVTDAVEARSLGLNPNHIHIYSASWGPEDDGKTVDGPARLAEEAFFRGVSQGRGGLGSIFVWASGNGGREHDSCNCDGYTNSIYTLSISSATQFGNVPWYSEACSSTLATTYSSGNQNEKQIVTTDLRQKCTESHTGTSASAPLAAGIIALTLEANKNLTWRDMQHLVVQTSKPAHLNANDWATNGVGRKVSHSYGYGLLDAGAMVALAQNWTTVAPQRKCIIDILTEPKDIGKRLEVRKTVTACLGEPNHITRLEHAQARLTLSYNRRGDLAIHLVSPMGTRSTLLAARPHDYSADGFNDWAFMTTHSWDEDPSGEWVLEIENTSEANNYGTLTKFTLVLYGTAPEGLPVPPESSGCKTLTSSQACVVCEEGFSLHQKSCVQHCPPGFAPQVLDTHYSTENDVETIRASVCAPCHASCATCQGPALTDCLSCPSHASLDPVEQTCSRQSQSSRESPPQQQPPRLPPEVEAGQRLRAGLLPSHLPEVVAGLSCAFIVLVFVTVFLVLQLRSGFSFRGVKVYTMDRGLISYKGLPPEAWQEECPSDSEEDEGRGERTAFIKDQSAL

Row | Sequence | furin cleavage Z-score (7.5 min) | furin cleavage Z-score (15 min) | furin cleavage Z-score (30 min)
1 | CAPLTDFDQGAGNASASA [HC391] | -0.36 (inactive) | -0.0198 (inactive) | -2.39 (inactive)
2 | CAVLAGIAYFAGNASASA [HC338] | -0.161 (inactive) | 0.738 (inactive) | -0.272 (inactive)
3 | CAEHTTPCSGAGNASASA [HC1975] | -1.73 (inactive) | -1.12 (inactive) | 0.179 (inactive)
4 | CATYPCSGSWAGNASASA [HC1849] | -0.56 (inactive) | -0.736 (inactive) | -0.826 (inactive)
5 | CARYRRGFIHAGNASASA [FS-1810] | 1.59 | 3.75 (active) | 4.82 (active)
6 | CARYRRVAEGAGNASASA [FS-1980] | 3.4 | 4.71 (active) | 4.58 (active)
7 | CARYRRHGTHAGNASASA [FS-1942] | 3.5 | 5.79 (active) | 6.5 (active)
8 | CARLRRLAEGAGNASASA [FS-2715] | -0.759 (inactive) | -0.389 (inactive) | -0.211 (inactive)
9 | CARYRRVITVAGNASASA [FS-1844] | -0.325 (inactive) | -0.579 (inactive) | 0.939 (inactive)
10 | CARYRRWMKNAGNASASA [FS-2321] | -1.37 (inactive) | -0.188 (inactive) | 2.73
11 | CARPWRPAEGAGNASASA [FS-2442] | -1.33 (inactive) | -0.417 (inactive) | 0.551 (inactive)
12 | CAGLQDCTMLAGNASASA [HC1524] | 1.18 | 0.431 (inactive) | 0.816 (inactive)
13 | CASCTTPCSGAGNASASA [HC1957] | 0.117 (inactive) | -0.946 (inactive) | 0.203 (inactive)
14 | CARLYVGGPLAGNASASA [HC1500] | -0.16 (inactive) | 0.662 (inactive) | 0.78 (inactive)
15 | CATGALVTPCAGNASASA [HC1374] | 1.46 | -0.486 (inactive) | -0.745 (inactive)
16 | CAVDIRLKRVAGNASASA [FS-148] | 0.517 (inactive) | 1.34 | 1.54
17 | CASLLRHHNLAGNASASA [HC1385] | -0.346 (inactive) | 0.336 (inactive) | 0.383 (inactive)
18 | CAICQRVKRVAGNASASA [FS-1633] | 0.73 (inactive) | -0.331 (inactive) | 1.69
19 | CADELAAKLVAGNASASA [HC861] | -0.523 (inactive) | 0.896 (inactive) | 0.946 (inactive)
20 | CAIQARAKRVAGNASASA [FS-256] | 4.63 (active) | 3.93 (active) | 4.73 (active)
21 | CAYSHRWKRNAGNASASA [FS-112] | 7.46 (active) | 8.5 (active) | 7.17 (active)
22 | CALNERLKRVAGNASASA [FS-53] | 2.86 | 3.12 | 3.89 (active)
23 | CARLLRHKRMAGNASASA [FS-188] | 8.79 (active) | 8.2 (active) | 6.11 (active)
24 | CAVVICESAGAGNASASA [HC1531] | 0.204 (inactive) | -0.473 (inactive) | 1.4
25 | CAEVVTSNWVAGNASASA [HC2221] | -0.745 (inactive) | -1.12 (inactive) | -0.494 (inactive)
26 | CASPITYSTYAGNASASA [HC805] | 0.448 (inactive) | 0.103 (inactive) | -0.462 (inactive)
27 | CADVVVVATDAGNASASA [HC876] | -1.44 (inactive) | -0.376 (inactive) | -0.463 (inactive)
